According to PubChem BioAssay (NCATS):
Values joined by “and” are separate entries in the source; they are usually repeats but may differ in a detail not shown here. Equal values may be shown once. Records with an inconclusive call do not appear. Active and inactive are the calls of the source. Unless noted, calls come from the whole dose curve; as a rule, active = well fitted curve in the direction sought with a large enough effect; inconclusive = small, poorly fitted or top-dose-only effect, or another doubt; inactive = no such curve, though single readings can be large; an effect the other way counts as inactive or inconclusive.

What was measured:
[1] = biological target: Endonuclease 4 (Escherichia coli (strain K12)) (UniProt P0A6C1); test: Counterscreen for APE1 Inhibitors: qHTS Validation Assay for Inhibitors of Endonuclease IV (AID 1708)
Procedure, shortened: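 Cleavage of a quenched abasic-site DNA duplex (50 nM, 5'-TAMRA, 3'-BHQ-2) by 2 nM enzyme is followed as fluorescence increase. Compounds are preincubated with enzyme 15 min at room temperature before substrate addition.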

[2] = qHTS for differential inhibitors of proliferation of Plasmodium falciparum line 7G8 (AID 1815);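 note: potency is the fitted concentration of half-maximal effect; parasite growth measured after three days of incubation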
[3] = qHTS for differential inhibitors of proliferation of Plasmodium falciparum line GB4 (AID 1816); conditions: Potency: Plasmodium falciparum GB4 proliferation inhibition;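 note: potency is the fitted concentration of half-maximal effect; parasite growth measured after 72 h incubation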
[4] = qHTS for differential inhibitors of proliferation of Plasmodium falciparum line 3D7 (AID 1876); note: potency is the fitted concentration of half-maximal effect
[5] = qHTS for differential inhibitors of proliferation of Plasmodium falciparum line D10 (AID 1877);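 note: potency is the fitted concentration of half-maximal effect; parasites grown with compound for 72 h before DNA staining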
[6] = qHTS for differential inhibitors of proliferation of Plasmodium falciparum line Dd2 (AID 1882); conditions: Potency: Plasmodium falciparum Dd2 proliferation inhibition; note: potency is the fitted concentration of half-maximal effect; nearly all actives have a fitted effect of over 65% in size
Procedure, shortened: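 SYBR Green I DNA fluorescence read-out, ex 485/em 535 nm. Signals were normalized to 0.29 uM artemisinin and DMSO wells, then corrected using vehicle-only plates flanking each stack. Parasite growth ran 72 h in erythrocytes before lysis.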

[7] = qHTS for differential inhibitors of proliferation of Plasmodium falciparum line W2 (AID 1883); conditions: Potency: Plasmodium falciparum W2 proliferation inhibition;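 note: potency is the fitted concentration of half-maximal effect; parasites grown with compound for 72 h before lysis and staining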
[8] = biological target: ATP-dependent DNA helicase Q1 (Homo sapiens) (UniProt P46063); test: qHTS Validation Assay for Inhibitors of RecQ-Like Dna Helicase 1 (RECQ1) (AID 2353)
Procedure, shortened: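 50 nM RECQ1T1 preincubated 15 min with compound in Tris pH 8.0 buffer with MgCl2, DTT, Tween-20 and 2.5 ug/ml poly(dI-dC); started with 200 nM TAMRA/BHQ-2 forked duplex and 2 mM ATP. Unwinding read as fluorescence (525/598 nm), two reads 2 h apart.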

[9] = Cytometric Cell-Based qHTS for Inhibitors of the mTORC1 Signaling Pathway in MEF (Tsc2-/-, p53-/-) Cells (AID 2660);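 note: percent of cells above a phospho-rpS6 to PI ratio cutoff in each well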
Procedure, shortened: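 Percent of cells positive for normalized phospho-S6 staining is reported, with the cutoff set from rapamycin (7.5 nM) versus DMSO wells. Tsc2-/-, p53-/- MEFs received compound for 24 hrs.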

[10] = High Content Imaging Cell-Based qHTS for Inhibitors of the mTORC1 Signaling Pathway in MEF (Tsc2-/-, p53-/-) Cells (AID 2666); conditions: at 38.3 µM (top of the series);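 note: percent of cells scored positive for phospho-rpS6 Ser235/236 immunostaining by imaging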
Procedure, shortened: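 Phospho-rpS6 (Ser235/236) immunofluorescence, normalized and scored as % positive cells using rapamycin and DMSO controls, was read in empty-vector Tsc2-/-, p53-/- MEFs after 24 h compound exposure at 37 C; propidium iodide counted cells.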

[11] = High Content Imaging Cell-Based qHTS for Inhibitors of the mTORC1 Signaling Pathway in MEF Cells (AID 2667);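 note: Tsc2-/- p53-/- MEFs stably re-expressing wild-type Tsc2 exposed 24 h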
Procedure, shortened: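 WT MEFs (Tsc2-/-, p53-/- re-expressing Tsc2), in DMEM + 10% FBS, were treated with compound for 24 h at 37 C. Cells were then fixed and stained for phospho-rpS6 Ser235/236 with propidium iodide as cell count. Values are % positive cells, with thresholds set against rapamycin-treated cells.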

[12] = Cytometry Cell-Based qHTS for Inhibitors of the mTORC1 Signaling Pathway in MEF cells (AID 2668);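 note: Tsc2-/- p53-/- mouse embryonic fibroblasts stably re-expressing wild-type Tsc2; percent cells positive for phospho-rpS6 Ser235/236 relative to propidium iodide stain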
Procedure, shortened: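 Tsc2-/-, p53-/- MEFs re-expressing WT Tsc2; cpd 24 hrs, 37 degree Celsius; PFA fix, Alexa-488 p-rpS6 (Ser235/236) Ab 2 hrs RT, PI counterstain; Acumen 488nm scan; p-S6/PI ratio → % positive cells; PI count = viability.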

[13] = biological target: Ubiquitin carboxyl-terminal hydrolase 2 (Homo sapiens) (UniProt O75604); test: qHTS Validation Assay for Inhibitors of Ubiquitin-specific Protease USP2a Using CHOP2 as the Reporter (AID 463106)
Procedure, shortened: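 USP2 core (10 nM final) was preincubated with compound 30 min at RT in pH 8.0 Tris/CaCl2/beta-ME/CHAPS buffer. Ub-CHOP2 and reporter substrate (25 nM final each) were then added, with fluorescence (Ex 485/Em 531) read after 60 min. Data were normalized to NEM full inhibition and fitted to concentration-response curves.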

[14] = biological target: DNA polymerase III PolC-type (Bacillus subtilis (strain 168)) (UniProt P13267); test: qHTS Validation Assay for the Inhibitors of DNA Replication in Gram-Positive Bacteria (AID 485295);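 note: reconstituted holoenzyme with PolC plus beta clamp SSB and primase; PicoGreen fluorescence of double-stranded DNA made on primed circular M13 template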
Procedure, shortened: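 First, compound is mixed with the reconstituted replication complex and held at room temperature. Next, circular single-stranded M13Gori with nucleotides starts synthesis. Finally, PicoGreen in EDTA halts the reaction and stains double-stranded product for fluorescence reading.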

[15] = biological target: Tumor susceptibility gene 101 protein (Homo sapiens) (UniProt Q99816); test: qHTS Validation Assay for Iinhibitors of HIV-1 Budding by Blocking the Interaction of PTAP/TSG101 (AID 485342; calls by dose curve)
Procedure, shortened: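 Binding of a FITC-tagged PTAP-motif peptide (50 nM) to the Tsg101 binding domain (10 uM) is monitored by fluorescence polarization. Compounds are pin-delivered before peptide addition, and incubation runs 20 min at room temperature.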

[16] = biological target: Beta-2 adrenergic receptor (Homo sapiens) (UniProt P07550); test: qHTS validation assay of beta-arrestin-biased ligands of beta2-adrenergic receptor (AID 485366)
Procedure, shortened: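 Luminescence from a tTA-responsive luciferase, induced when recombinant beta-arrestin is recruited to recombinant beta2-AR, served as the agonism signal. Cells were exposed to compound for 18 hr at 37 degrees C; titrations spanned up to 46 microM.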

[17] = biological target: Thioredoxin reductase 1, cytoplasmic (Rattus norvegicus) (UniProt O89049); test: qHTS Assay for Inhibitors of Mammalian Selenoprotein Thioredoxin Reductase 1 (TrxR1) (AID 488773); conditions: Potency: inhibition;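 note: drop in NADPH fluorescence over an 8 min run after selenite addition; nearly all actives have a fitted effect of over 40% in size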
Procedure, shortened: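 Steps: enzyme (90 nM) plus NADPH (400 uM final), 5 min at ~22 deg C; compound added, 15 min; selenite (400 uM final) added; fluorescence followed for 8 min. Concentration-response curves derived from the normalized delta values.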

[18] = biological target: Flap endonuclease 1 (Homo sapiens) (UniProt P39748); test: qHTS Validation Assay for the Inhibitors of Human Flap endonuclease 1 (FEN1) (AID 488816); note: potency is the fitted concentration of half-maximal effect
Procedure, shortened: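 Human FEN1 (10 nM) preincubated 15 min at room temperature with compounds, then flap DNA substrate added at 50 nM final. Fluorescence read at 0 and 15 min; concentration-response fitted with four-parameter Hill equation.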

[19] = biological target: M-phase phosphoprotein 8 (Homo sapiens) (UniProt Q99549); test: qHTS Validation Assay for Inhibitors for MPP8 Chromodomain Interactions with Methylated Histone Tails (AID 488949); note: potency is the fitted concentration of half-maximal effect; nearly all actives have a fitted effect of over 55% in size
Procedure, shortened: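 50 nM MPP8 + 50 nM b-H3K9me3 peptide, PBS pH 7.4/0.01% Tween-20, 30 min RT; + cpd 30 min RT; + AlphaScreen donor/Ni-chelate acceptor beads 10 ug/mL final, 30 min dark; luminescence read.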

[20] = biological target: Chromobox protein homolog 1 (Homo sapiens) (UniProt P83916); test: qHTS Validation Assay for Inhibitors of HP1-beta Chromodomain Interactions with Methylated Histone Tails (AID 488953); note: potency is the fitted concentration of half-maximal effect; nearly all actives have a fitted effect of over 50% in size
Procedure, shortened: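 HP1-beta (50 nM) was preincubated 30 min at room temperature with biotinylated H3(1-18)K9me3 peptide (50 nM) in PBS pH 7.4, 0.01% Tween-20, then with compounds 30 min. AlphaScreen signal was read after streptavidin donor/nickel chelate acceptor beads (10 ug/mL final).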

[21] = biological target: Methanococcus maripaludis chaperonin (MmCpn) (UniProt Q6LX38); test: High-Throughput Screening for Modulators of Cytosolic Chaperonin Activity: MmCpn Primary Screen (AID 488978);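 note: 50 nM MmCpn enzyme hydrolysing 30 µM ATP at 37 °C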
Procedure, shortened: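 Steps: chaperonin 50 nM final; add compound, 5 min RT; start with ATP, 30 uM final; hold 10 min at 37C; add ADP Transcreener HTRF reagent, 5 min; read ex 320, em 590 and 665 nm.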

Measured: Potency

Chain of M-phase phosphoprotein 8 (Homo sapiens) (Q99549 whole entry, looked up): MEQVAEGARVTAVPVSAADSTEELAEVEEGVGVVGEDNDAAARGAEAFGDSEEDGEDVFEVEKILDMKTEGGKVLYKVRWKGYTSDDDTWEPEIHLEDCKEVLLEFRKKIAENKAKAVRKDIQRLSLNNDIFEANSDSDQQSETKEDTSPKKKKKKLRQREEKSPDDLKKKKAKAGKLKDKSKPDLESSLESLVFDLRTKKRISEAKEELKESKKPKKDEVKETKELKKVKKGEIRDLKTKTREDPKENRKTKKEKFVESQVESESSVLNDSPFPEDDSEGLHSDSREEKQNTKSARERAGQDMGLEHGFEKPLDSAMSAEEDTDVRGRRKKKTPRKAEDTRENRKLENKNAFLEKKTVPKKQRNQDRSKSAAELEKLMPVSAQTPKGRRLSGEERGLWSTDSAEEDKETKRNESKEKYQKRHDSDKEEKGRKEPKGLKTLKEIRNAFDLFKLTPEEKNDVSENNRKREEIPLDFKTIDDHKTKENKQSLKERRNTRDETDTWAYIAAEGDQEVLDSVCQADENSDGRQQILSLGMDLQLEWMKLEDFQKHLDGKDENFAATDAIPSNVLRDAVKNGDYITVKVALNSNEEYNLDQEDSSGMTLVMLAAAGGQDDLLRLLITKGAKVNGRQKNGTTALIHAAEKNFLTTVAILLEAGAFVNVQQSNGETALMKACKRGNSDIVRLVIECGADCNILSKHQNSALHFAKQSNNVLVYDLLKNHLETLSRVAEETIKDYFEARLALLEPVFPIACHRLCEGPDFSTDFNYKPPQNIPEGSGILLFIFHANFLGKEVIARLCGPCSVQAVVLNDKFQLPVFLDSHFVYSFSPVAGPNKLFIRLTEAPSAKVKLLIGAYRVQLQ
Chain of Ubiquitin carboxyl-terminal hydrolase 2 (Homo sapiens) (O75604 whole entry, looked up): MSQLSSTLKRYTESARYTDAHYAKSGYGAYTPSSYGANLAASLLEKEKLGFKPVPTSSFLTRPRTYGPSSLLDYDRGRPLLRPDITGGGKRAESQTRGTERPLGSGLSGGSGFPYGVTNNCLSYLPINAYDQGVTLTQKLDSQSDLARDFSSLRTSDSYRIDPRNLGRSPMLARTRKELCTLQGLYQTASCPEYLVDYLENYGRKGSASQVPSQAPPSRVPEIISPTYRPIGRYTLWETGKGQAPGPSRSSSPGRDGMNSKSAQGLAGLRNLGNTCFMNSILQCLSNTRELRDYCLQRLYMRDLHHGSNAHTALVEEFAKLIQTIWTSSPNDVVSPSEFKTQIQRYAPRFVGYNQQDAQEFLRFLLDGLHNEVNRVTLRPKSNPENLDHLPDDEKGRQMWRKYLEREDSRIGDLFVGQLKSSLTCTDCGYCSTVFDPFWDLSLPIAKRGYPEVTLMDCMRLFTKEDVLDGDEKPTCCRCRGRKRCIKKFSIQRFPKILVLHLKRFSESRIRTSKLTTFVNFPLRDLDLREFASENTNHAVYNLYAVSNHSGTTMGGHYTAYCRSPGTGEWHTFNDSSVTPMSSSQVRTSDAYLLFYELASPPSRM
Chain of ATP-dependent DNA helicase Q1 (Homo sapiens) (P46063 whole entry, looked up): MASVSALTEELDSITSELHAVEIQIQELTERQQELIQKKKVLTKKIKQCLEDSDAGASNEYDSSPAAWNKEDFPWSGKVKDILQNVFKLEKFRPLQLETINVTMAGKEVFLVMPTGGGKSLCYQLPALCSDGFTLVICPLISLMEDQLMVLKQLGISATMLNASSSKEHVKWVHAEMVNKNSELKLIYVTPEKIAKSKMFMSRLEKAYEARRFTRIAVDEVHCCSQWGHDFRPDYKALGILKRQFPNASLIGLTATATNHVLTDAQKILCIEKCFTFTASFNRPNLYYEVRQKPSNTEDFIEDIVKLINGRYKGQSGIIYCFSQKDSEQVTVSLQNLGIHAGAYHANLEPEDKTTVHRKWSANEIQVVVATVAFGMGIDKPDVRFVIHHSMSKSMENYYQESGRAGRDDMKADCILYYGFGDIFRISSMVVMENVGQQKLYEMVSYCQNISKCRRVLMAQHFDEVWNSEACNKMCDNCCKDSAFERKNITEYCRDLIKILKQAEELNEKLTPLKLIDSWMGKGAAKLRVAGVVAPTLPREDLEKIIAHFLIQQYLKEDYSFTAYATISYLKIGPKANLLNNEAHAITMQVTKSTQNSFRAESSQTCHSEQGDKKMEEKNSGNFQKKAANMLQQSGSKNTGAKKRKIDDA
Chain of Chromobox protein homolog 1 (Homo sapiens) (P83916 whole entry, looked up): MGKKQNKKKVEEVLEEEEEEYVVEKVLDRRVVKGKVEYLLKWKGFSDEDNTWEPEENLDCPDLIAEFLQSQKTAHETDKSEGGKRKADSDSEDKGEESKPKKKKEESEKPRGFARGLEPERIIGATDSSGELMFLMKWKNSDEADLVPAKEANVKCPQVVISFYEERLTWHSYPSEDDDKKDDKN
Chain of Beta-2 adrenergic receptor (Homo sapiens) (P07550 whole entry, looked up): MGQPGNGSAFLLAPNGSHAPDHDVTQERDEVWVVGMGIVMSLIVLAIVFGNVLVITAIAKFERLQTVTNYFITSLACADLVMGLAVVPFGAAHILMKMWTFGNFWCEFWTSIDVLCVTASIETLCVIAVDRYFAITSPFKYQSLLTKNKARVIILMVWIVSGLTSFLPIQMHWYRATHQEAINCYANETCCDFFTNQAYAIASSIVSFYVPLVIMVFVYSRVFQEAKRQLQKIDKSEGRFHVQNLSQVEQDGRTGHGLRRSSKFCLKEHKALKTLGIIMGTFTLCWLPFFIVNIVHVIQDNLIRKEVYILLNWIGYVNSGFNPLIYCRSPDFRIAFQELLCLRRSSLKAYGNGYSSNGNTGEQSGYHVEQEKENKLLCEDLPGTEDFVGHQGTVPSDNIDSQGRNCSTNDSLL
Chain of Flap endonuclease 1 (Homo sapiens) (P39748 whole entry, looked up): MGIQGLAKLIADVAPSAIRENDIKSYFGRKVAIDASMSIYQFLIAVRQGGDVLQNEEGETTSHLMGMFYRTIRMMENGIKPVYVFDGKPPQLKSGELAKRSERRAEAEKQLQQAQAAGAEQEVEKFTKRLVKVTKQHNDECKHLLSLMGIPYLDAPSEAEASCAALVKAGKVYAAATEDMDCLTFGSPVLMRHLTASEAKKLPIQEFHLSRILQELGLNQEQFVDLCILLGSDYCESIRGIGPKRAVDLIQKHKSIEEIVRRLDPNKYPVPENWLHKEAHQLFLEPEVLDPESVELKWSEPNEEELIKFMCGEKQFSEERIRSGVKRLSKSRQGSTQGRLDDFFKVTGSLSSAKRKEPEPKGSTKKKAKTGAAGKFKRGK
Chain of Tumor susceptibility gene 101 protein (Homo sapiens) (Q99816 whole entry, looked up, the tested form may be a part): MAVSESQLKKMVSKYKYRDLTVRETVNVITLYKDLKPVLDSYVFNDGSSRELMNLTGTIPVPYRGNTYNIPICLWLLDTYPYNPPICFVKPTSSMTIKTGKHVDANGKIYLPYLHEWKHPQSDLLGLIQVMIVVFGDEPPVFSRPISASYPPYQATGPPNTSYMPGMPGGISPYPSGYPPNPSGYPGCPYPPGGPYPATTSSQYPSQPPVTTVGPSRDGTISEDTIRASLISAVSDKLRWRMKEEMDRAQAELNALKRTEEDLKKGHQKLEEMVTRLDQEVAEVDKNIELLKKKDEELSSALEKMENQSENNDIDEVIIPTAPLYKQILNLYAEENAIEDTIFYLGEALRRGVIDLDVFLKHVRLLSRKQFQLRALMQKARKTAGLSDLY
Chain of Thioredoxin reductase 1, cytoplasmic (Rattus norvegicus) (O89049 whole entry, looked up): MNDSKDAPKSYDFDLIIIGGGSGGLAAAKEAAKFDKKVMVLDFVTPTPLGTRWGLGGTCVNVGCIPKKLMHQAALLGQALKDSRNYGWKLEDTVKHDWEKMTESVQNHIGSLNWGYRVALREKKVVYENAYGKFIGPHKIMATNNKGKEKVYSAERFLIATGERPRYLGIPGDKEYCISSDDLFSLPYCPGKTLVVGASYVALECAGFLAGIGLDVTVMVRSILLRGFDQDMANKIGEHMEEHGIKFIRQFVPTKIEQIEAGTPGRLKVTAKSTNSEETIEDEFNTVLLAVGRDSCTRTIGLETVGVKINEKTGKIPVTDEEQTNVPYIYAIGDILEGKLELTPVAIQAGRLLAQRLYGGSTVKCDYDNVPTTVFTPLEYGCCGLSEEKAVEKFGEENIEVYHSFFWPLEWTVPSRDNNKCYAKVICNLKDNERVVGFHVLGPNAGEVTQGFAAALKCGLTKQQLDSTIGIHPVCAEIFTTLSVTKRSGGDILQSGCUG
Chain of Methanococcus maripaludis chaperonin (MmCpn) (Q6LX38 1-543): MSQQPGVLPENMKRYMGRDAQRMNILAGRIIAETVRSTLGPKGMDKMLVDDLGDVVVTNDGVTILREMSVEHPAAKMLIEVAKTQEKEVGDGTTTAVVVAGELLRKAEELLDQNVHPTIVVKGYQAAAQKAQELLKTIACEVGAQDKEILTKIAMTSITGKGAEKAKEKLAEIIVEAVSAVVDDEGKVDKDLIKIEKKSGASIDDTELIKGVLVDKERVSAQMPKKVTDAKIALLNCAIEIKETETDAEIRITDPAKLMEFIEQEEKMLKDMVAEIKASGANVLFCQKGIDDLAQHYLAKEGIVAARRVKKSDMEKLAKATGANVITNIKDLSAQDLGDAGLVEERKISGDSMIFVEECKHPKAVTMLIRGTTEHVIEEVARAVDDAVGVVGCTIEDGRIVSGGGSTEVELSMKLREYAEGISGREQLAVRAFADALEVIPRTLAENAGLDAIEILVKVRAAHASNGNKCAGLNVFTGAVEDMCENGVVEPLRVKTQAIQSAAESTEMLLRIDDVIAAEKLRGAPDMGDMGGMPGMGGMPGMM

N#C/C(=C\c1ccc(O)c(O)c1)C(=O)Nc1ccccc1
active: [2] 8.91 µM | [3] 14.1 µM | [4] 12.6 µM | [5] 10 µM | [6] 12.6 µM | [7] 7.94 µM | [18] 18.9 µM | [19] 12.6 µM and 10.6 µM | [20] 12.6 µM
inactive: [1] | [8] | [9] | [10] | [11] | [12] | [13] | [14] | [15] | [16] | [17] | [21]
